Assay outcomes (PubChem)
HT1080 IDH1KD tx: qHTS for induction of synthetic lethality in tumor cells producing 2HG: qHTS for the HT-1080-IDH1KD cell line; HT-1080 IDH1 knockdown viability, ATP luminescence, 48 h; Potency, µM (doses to about 46.1 µM), for the others: at the top dose activity, negative = toxicity, usual class: cytotoxic; hit rate 2% among 360,000; AID 686971, 2013;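 further: potency means the concentration at half of the fitted maximal effect; 0% = DMSO wells and -100% = cell-free medium wells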
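HT-1080-IDH1KD cells (IDH1 knocked down), 750/well in RPMI with 5% FBS, treated with compound 48 h at 37 degrees C. Viability by CellTiter-Glo luminescence, normalised to DMSO and no-cell wells; concentration-response curves classed.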
TDP1 cell noCPT: qHTS for Inhibitors of human tyrosyl-DNA phosphodiesterase 1 (TDP1): qHTS in cells in absence of CPT. DT40 Tdp1-/- hTDP1 cells, no CPT, ATP luminescence, 48 h. Potency, µM (doses to about 46.2 µM), inactives show at the top dose activity change, negative = growth inhibition, most hits filed as inhibitors. hit rate 15% among 420,000. AID 686978, 2013; further: potency means the concentration at half of the fitted maximal effect; nearly all actives have a fitted effect of over 55% in size
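Cells were dispensed at 400 per well, compounds added by pin tool, plates incubated ≥48 hr at 37 °C, then CellTiter-Glo added for 30 min at room temperature before luminescence reading. Line: DT40 Tdp1-/- complemented with hTDP1; camptothecin omitted.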
DT40 TDP1 CPT: qHTS for Inhibitors of human tyrosyl-DNA phosphodiesterase 1 (TDP1): qHTS in cells in presence of CPT; chicken DT40 Tdp1-/-;hTDP1 cells + 20 nM CPT, ATP luminescence, 48 h; Potency, µM (series often up to 46.2 µM), for the others: at the top dose activity change, negative = growth inhibition, usual class: inhibitors; hit rate 12% among 420,000; further: potency means the concentration at half of the fitted maximal effect; nearly all actives have a fitted effect of over 55% in size
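Chicken DT40 Tdp1-/- cells complemented with human TDP1, 400 cells/well, exposed to compounds plus 20 nM camptothecin for at least 48 h at 37 C; viability read as ATP content by CellTiter-Glo luminescence.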
HT1080-NT tox: qHTS for induction of synthetic lethality in tumor cells producing 2HG: qHTS for the HT-1080-NT fibrosarcoma cell line; HT-1080-NT fibrosarcoma viability, CellTiter-Glo ATP luminescence, 48 h; Potency, µM (highest dose often 46.1 µM), for the others: at the highest dose activity, negative = less viability, most hits filed as cytotoxic; hit rate 1.6% among 360,000; AID 686970, 2013;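 further: NT is the 2HG producing partner of a matched IDH1 knockdown line; potency means the concentration at half of the fitted maximal effect; 0% = DMSO-treated cells and -100% = media-only wells without cells; nearly all actives have a fitted effect of over 55% in size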
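750 cells/well, RPMI + 5% FBS; 2 h settle, compound pin-transfer, 48 h at 37 degrees C. CellTiter-Glo 10 min RT, luminescence. Normalized to DMSO and media-only wells.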
IL-1B inflam inh: qHTS for Inhibitors of Inflammasome Signaling: IL-1-beta AlphaLISA Primary Screen | THP-1 LPS/ATP IL-1B secretion, AlphaLISA, 16 h; stronger effect = lower value | hit rate 4.7% among 360,000 | activity change, % at 57.5 µM | AID 743279, 2014; in the data active means activity change below about -50%; inconclusive means mostly about -30% to -49%
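Secreted IL-1B measured by AlphaLISA bead assay after 16 h compound exposure of THP-1 cells; compounds (final up to 57.5 uM) added 1 h before LPS (250 ng/mL) and ATP (1.25 mM) stimulation; lower signal means less secretion.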
ELG1 DNA repair: qHTS screen for small molecules that inhibit ELG1-dependent DNA repair in human embryonic kidney (HEK293T) cells expressing luciferase-tagged ELG1; hit rate 2.3% among 330,000; HEK293T ELG1-luciferase reporter, luminescence, 16 h; DNA damage induced by 5-fluorouridine; Potency, µM (titrated, usually from 46.1 µM), for inactives: at the highest dose activity change, negative = inhibition, hits mostly inhibitors; further: potency means the concentration at half of the fitted maximal effect; nearly all actives have a fitted effect of over 55% in size
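Quantitative HTS, concentration-response format. 2,000 cells/well co-treated with 5-fluorouridine and compound, 16 hr in 5% CO2 at 37 °C; ONE-Glo luminescence read after 30 min.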
Starred values were filed as active, the others as inactive; ? = inconclusive; · = not tested or not shown; ! = not active in a repeat; [ ] = dose if it differs, or a comment. A selection: hits, their analogues and other compounds. The true share with any hit is near 19%. Unless noted, the call rests on the fitted dose curve; in most records, active means well fitted curve in the direction sought with a large enough effect; inconclusive means small, poorly fitted or top-dose-only effect, or another doubt; inactive means no such curve, though single readings can be large; an effect the other way counts as inactive or inconclusive. Unless noted, on the % scale 0 is the no-effect control and ±100 the full control effect.

SMILES	HT1080 IDH1KD tx	TDP1 cell noCPT	DT40 TDP1 CPT	HT1080-NT tox	IL-1B inflam inh	ELG1 DNA repair
COc1cccc(CNCC(O)(c2ccc(Cl)cc2)c2ccc(Cl)cc2)c1	?	23µM*	23µM*	?	-57*	?
COc1ccc(N2C(=O)/C(=C/c3ccc(C)o3)C(=O)NC2=S)c(OC)c1	-4%	?	21µM*	8%	9	?
CCOc1ccc(CN(CCc2ccc3c(c2)OCO3)Cc2cccc(Br)c2)cc1	·	?	2.1µM*	·	·	·
Cc1[nH]c2ccccc2c1C(=O)C(=O)N1CC2CC(C1)c1cccc(=O)n1C2 (centres undefined)	-8%	?	?	-15%	-3	16%
Cc1ccc(NP(=O)(Oc2ccccc2)Oc2ccccc2)cc1	-6%	-20%	-1%	-17%	-7	·
O=C(C[C@@H]1C[C@@H]2c3cc(NS(=O)(=O)c4ccc(F)cc4)ccc3O[C@@H]2[C@H](CO)O1)N1CCc2ccccc2C1	-11%	-22%	?	16%	-25	·
CCCCn1c(=O)c(C(=O)NCc2ccc(Cl)cc2)c(O)c2ccccc21	5%	?	-87%	15%	69	-19%
CCn1ccnc1CN1CCCC(C(=O)c2cc(Cl)ccc2OC)C1 (centres undefined)	-3%	?	?	-2%	-75*	9%
O=Cc1ccco1	·	3%	7%	·	·	·
NC(=O)c1ccc(N)nc1	4.6µM*	4.1µM*	5.8µM*	2.6µM*	8	·
CC(=O)OC1C(O)C2=C3C4(C)C1C(C)(C)C(=O)CC4C3(O)C(OC(C)=O)C1(CC1C)C2=O (centres undefined)	13%	7.3µM*	5.8µM*	-3%	-121*	·
CCN1CCN(c2cc(N3CCCC3)c(F)cc2[N+](=O)[O-])CC1	1%	16µM*	?	-12%	-7	0%
O=C(Nc1cc2c(cc1C(=O)c1ccc(Br)cc1)OCCO2)c1ccc(Cl)cc1	·	?	23µM*	·	·	·
CN1CCN(C(=O)COc2ccc3ccccc3c2)CC1	0%	7%	-3%	2%	16	?
CCC1CCC(C)N(N=O)C1 (centres undefined)	2%	0%	-4%	1%	12	·
CC1=C(O)C(=O)C=C2C1=CC=C1C2(C)CCC2(C)C3CC(C)(C(=O)O)CCC3(C)CCC12C (centres undefined)	1.6µM*	1µM*	1.3µM*	4.6µM*	-57*	·
CCC(c1nnnn1C1CCCCC1)N1CCC2(CC1)C(=O)NCN2c1ccccc1 (centres undefined)	2%	?	?	6%	0	·
COc1ccccc1-n1c(-c2ccc(C)cc2)nc2ccccc2c1=O	-16%	12µM*	?	-9%	1	2%
COC(=O)C1=Nc2ccccc2/C1=C\c1c(O)n(-c2cc(OC)ccc2OC)c(=O)[nH]c1=O	-12%	-14%	-10%	-1%	-26	-17%
OC1/C(=C/c2ccccc2C(F)(F)F)N2CCC1CC2 (centres undefined)	4%	13%	16%	4%	3	7%
COc1ccc2c(C)c(CC(=O)N3C[C@H]4C[C@@H](C3)c3cccc(=O)n3C4)c(=O)oc2c1C	0%	-4%	1%	1%	0	?
COc1ccc(OCC(=O)N2CCN(Cc3c[nH]c4ccccc34)CC2)cc1	0%	3.7µM*	1.6µM*	0%	-9	?
c1ccc(CN2Cc3ccccc3-n3nncc3C2)cc1	-3%	?	-5%	-2%	13	·
CCOC(=O)C1(CCOc2ccccc2)CCN(Cc2ccc(C)s2)CC1	?	7.3µM*	?	-21%	-96*	?
O=C(O)/C=C\CO	·	0%	-1%	·	·	·
SMILES	HT1080 IDH1KD tx	TDP1 cell noCPT	DT40 TDP1 CPT	HT1080-NT tox	IL-1B inflam inh	ELG1 DNA repair
O=C(Cc1ccc(Cl)c(Cl)c1)N1CCCC[C@H]1CN1CCCC1	·	27µM*	27µM*	·	·	·
CCOP(=O)(Nc1ccc2c(c1)C(=NNC(N)=S)c1ccccc1-2)OCC	?	9.2µM*	18µM*	?	0	·
C=C1C([C@@]2(C)C(OC(C)=O)CC(=O)O[C@@](C)(COC(C)=O)C2CC(=O)OC)C(OC=O)C(OC(=O)C(OC(C)=O)C(C)CC)[C@]2(C)C(c3ccoc3)CC(=O)C12O (some centres undefined)	·	-10%	-4%	·	·	·
Cc1c2ccncc2c(C)c2c1[nH]c1ccccc12	3.7µM*	1.5µM*	2.3µM*	10µM*	-79*	?
C[C@]12CC[C@H]3[C@@H](CC[C@]4(O)C[C@@H](O)CC[C@]34C=O)[C@@]1(O)CC[C@@H]2C1=CC(=O)OC1	0.65µM*	5.2µM*	7.3µM*	1.2µM*	-67*	?
CSc1ncc(/C=C2/C(=O)NC(=O)N(c3ccc(Cl)cc3)C2=O)cn1	3%	-11%	-20%	-7%	58	5%
COC(=O)C1=C(c2cccc(C#N)c2)C[C@@H]2CC[C@H]1N2C(=O)NCC1CC1	-4%	2%	18%	15%	4	12%
Oc1cccc[c]1[Hg][Cl]	·	0.15µM*	0.19µM*	·	·	·
O=C(C(=O)N1CCOCC1)c1cn(Cc2ccccc2)c2ccccc12	13%	5%	2%	0%	4	?
CN(C)CC/C=C1/c2ccccc2Sc2ccc(Cl)cc21	?	29µM*!	?	?	-63*!	10%
Cc1ccc(C)c(N2CCN(C(=O)CCS(=O)(=O)c3ccc4c(c3)oc(=O)n4C)CC2)c1	1%	15µM*!	16µM*	-13%	-21	-4%
COc1cc2c(cc1-c1cc3cc4ccoc4cc3oc1=O)OCO2	·	-3%	-5%	·	·	·
CC(C)(O)C1C2OC(=O)C1[C@]1(O)CC3O[C@@]34C(=O)OC2[C@@]14C (some centres undefined)	·	15%	9%	·	·	·
O=C(CNC(=O)c1cccs1)OCC(=O)c1ccc([N+](=O)[O-])cc1	14%	?	16µM*	-2%	-89*	-15%
